# “And” between values parts separate entries of the source, which are not always exact repeats. Identical values can stand only once. This is part of a sample that, as a whole, favours compounds with a hit. Of some 83,000 tested, about 20% had one in any assay.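 Interpretation: 100, growth as untreated; towards 0, rising growth inhibition; 0, no net growth; 0 to -100, cell death. Compounds scoring below 10 were considered active.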 The source made the active and inactive calls.
# Legend:
# Test in all cases: NCI-60 one-dose screen, 48 h (100 = growth as untreated, 0 = no growth, -100 = all killed)
# Conditions in all cases: 10 µM unless noted
# SR leukemia = test system: SR leukemia
# RPMI-8226 leukemia = test system: RPMI-8226 leukemia
# OVCAR-8 ovarian = test system: OVCAR-8 ovarian
# OVCAR-5 ovarian = test system: OVCAR-5 ovarian
# OVCAR-4 ovarian = test system: OVCAR-4 ovarian
# SK-OV-3 ovarian = test system: SK-OV-3 ovarian
# IGROV1 ovarian = test system: IGROV1 ovarian
# OVCAR-3 ovarian = test system: OVCAR-3 ovarian
# HS 578T breast = test system: HS 578T breast
# NCI/ADR-RES ovarian = test system: NCI/ADR-RES ovarian
# BT-549 breast = test system: BT-549 breast
# MDA-MB-435 melanoma = test system: MDA-MB-435 melanoma
# SW-620 colon = test system: SW-620 colon
# MCF7 breast = test system: MCF7 breast
# HCT-116 colon = test system: HCT-116 colon
# HCC-2998 colon = test system: HCC-2998 colon
# KM12 colon = test system: KM12 colon
# T-47D breast = test system: T-47D breast
Structure (SMILES),growth (SR leukemia),growth (RPMI-8226 leukemia),growth (OVCAR-8 ovarian),growth (OVCAR-5 ovarian),growth (OVCAR-4 ovarian),growth (SK-OV-3 ovarian),growth (IGROV1 ovarian),growth (OVCAR-3 ovarian),growth (HS 578T breast),growth (NCI/ADR-RES ovarian),growth (BT-549 breast),growth (MDA-MB-435 melanoma),growth (SW-620 colon),growth (MCF7 breast),growth (HCT-116 colon),growth (HCC-2998 colon),growth (KM12 colon),growth (T-47D breast)
O=C(CO)C(O)C(O)C(O)C(O)CO (stereo not drawn),103% (inactive) and 93.9% (inactive),107% (inactive) and 100% (inactive),108% (inactive) and 99.9% (inactive),105% (inactive) and 109% (inactive),108% (inactive) and 116% (inactive),87.8% (inactive) and 85.7% (inactive),106% (inactive) and 109% (inactive),110% (inactive) and 109% (inactive),101% (inactive) and 104% (inactive),106% (inactive) and 107% (inactive),111% (inactive) and 117% (inactive),110% (inactive) and 107% (inactive),105% (inactive) and 100% (inactive),101% (inactive) and 102% (inactive),99.7% (inactive) and 97.4% (inactive),109% (inactive) and 119% (inactive),106% (inactive) and 105% (inactive),–
Cc1cc2ccccc2cn1,109% (inactive),100% (inactive) and 114% (inactive),102% (inactive),107% (inactive),108% (inactive) and 90.4% (inactive),108% (inactive) and 103% (inactive),144% (inactive),112% (inactive) and 111% (inactive),–,103% (inactive) and 118% (inactive),106% (inactive) and 105% (inactive),101% (inactive) and 106% (inactive),104% (inactive) and 116% (inactive),98.5% (inactive) and 101% (inactive),99% (inactive) and 108% (inactive),112% (inactive) and 118% (inactive),–,104% (inactive) and 107% (inactive)
OCCN1CCCCCCC1,109% (inactive),108% (inactive),101% (inactive),109% (inactive),–,103% (inactive),104% (inactive),111% (inactive),–,102% (inactive),98.2% (inactive),98.4% (inactive),108% (inactive),99% (inactive),97.1% (inactive),100% (inactive),–,95.6% (inactive)
CCCCCCCCCCNC(=O)CI,-40.9% (active),-37.1% (active),0.969% (active),95.8% (inactive),-44.1% (active),5.75% (active),-67.4% (active),-70.3% (active),–,2.88% (active),-87% (active),9.57% (active),-33.9% (active),10.7% (inactive),-28.3% (active),98.4% (inactive),–,-21.1% (active)
c1ccc(CNCCNCc2ccccc2)cc1,95.3% (inactive),101% (inactive),124% (inactive),102% (inactive),103% (inactive),107% (inactive),120% (inactive),121% (inactive),–,112% (inactive),107% (inactive),106% (inactive),107% (inactive),93.4% (inactive),103% (inactive),116% (inactive),120% (inactive),103% (inactive)
CC(C)(O)C(=O)O,–,103% (inactive),109% (inactive),99.7% (inactive),105% (inactive),97.9% (inactive),101% (inactive),109% (inactive),102% (inactive),111% (inactive),103% (inactive),107% (inactive),110% (inactive),93.8% (inactive),100% (inactive),119% (inactive),–,100% (inactive)
CC(=O)Nc1ccc(S(N)(=O)=O)cc1,117% (inactive) and 105% (inactive),95.6% (inactive) and 111% (inactive),99.5% (inactive) and 97.6% (inactive),106% (inactive) and 102% (inactive),99.4% (inactive) and 105% (inactive),95.4% (inactive) and 99.8% (inactive),99.5% (inactive) and 97.1% (inactive),110% (inactive) and 116% (inactive),–,102% (inactive) and 104% (inactive),104% (inactive),97.4% (inactive) and 96.3% (inactive),96.7% (inactive) and 104% (inactive),91.8% (inactive) and 93.3% (inactive),94.2% (inactive) and 93.6% (inactive),108% (inactive),–,87.7% (inactive) and 100% (inactive)

# Source: PubChem BioAssay (NCI)
